Results as given in PubChem BioAssay (Tox21).
Inconclusive results are not listed. Calls of active or inactive are those of the source. Unless noted, calls come from the whole dose curve; as a rule, active = well fitted curve in the direction sought with a large enough effect in the repeat runs; inconclusive = weak or mixed curves; inactive = no such curve, though single readings can be large; an effect the other way counts as inactive or inconclusive.

Tests used:
[1] = A CellTox Green Cytotoxicity Assay to monitor cytotoxicity in HEK293 cells - 16 hour (AID 1224888); note: nearly all actives have a fitted effect of over 35% in size
Outline: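 Real-time, in one plate: 600 HEK293 cells/well with dead-cell DNA dye, pinned compound after 5 h, 37 C incubation over 40 h; viable cells give no appreciable fluorescence.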

[2] = qHTS RealTime-Glo MT Cell Viability Assay in HepG2 cells - 0 hour (AID 1224889); note: nearly all actives have a fitted effect of over 50% in size; note: potency is the fitted concentration of half-maximal effect
Outline: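 HepG2 cells were seeded at 600 cells/well together with NanoLuc luciferase and a cell-permeant prosubstrate, preincubated 5 h at 37 C/5% CO2, then pin-dosed with compounds in DMSO. Nonlytic luminescence from viable cells was read at each time point.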

[3] = A CellTox Green Cytotoxicity Assay to monitor cytotoxicity in HepG2 cells - 8 hour (AID 1224890); note: nearly all actives have a fitted effect of over 45% in size
Outline: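 Cytotoxicity was tracked as dead-cell DNA fluorescence in HepG2 cells treated with test compounds at 37 C; each time-point value comes from one kinetic series spanning 0, 8, 16, 24, 32 and 40 h.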

[4] = qHTS assay to identify small molecule antagonists of the estrogen receptor alpha (ER-alpha) signaling pathway using the BG1 cell line in the presence of 0.1 nM 17-beta-estradiol - cell viability counter screen (AID 1259241); note: nearly all actives have a fitted effect of over 40% in size
Outline: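 Following 5 days in phenol red-free medium with charcoal-stripped serum, VM7Luc4E2 cells received test compounds alongside 0.1 nM 17beta-estradiol (final) at 37C for 22 hr. Live cells were then quantified via protease-substrate fluorescence.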

[5] = qHTS assay to identify small molecule antagonists of the androgen receptor (AR) signaling pathway using the MDA cell line in the presence of 0.5 nM R1881 - cell viability counter screen (AID 1259242); note: nearly all actives have a fitted effect of over 45% in size
Outline: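 Cells seeded at 3,000/well and allowed 5 hr at 37C, 0% CO2 before compound transfer and R1881 (0.5 nM final) addition; 16 hr later, live-cell protease fluorescence indicated cytotoxicity.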

[6] = target: Estrogen receptor (Homo sapiens) (UniProt P03372); assay: qHTS assay to identify small molecule antagonists of the estrogen receptor alpha (ER-alpha) signaling pathway using the BG1 cell line in the presence of 0.1 nM 17-beta-estradiol (AID 1259244); note: nearly all actives have a fitted effect of over 50% in size
Outline: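 Luciferase signal from VM7Luc4E2 ERE-reporter cells, co-dosed with test compound and 0.1 nM final 17beta-estradiol for 22 h, read with ONE-Glo.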

[7] = qHTS assay to identify small molecule HDAC inhibitors (AID 1259364); note: potency is the fitted concentration of half-maximal effect;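 note: wild-type HCT-116 cells with endogenous class I/II HDAC activity; nearly all actives have a fitted effect of over 45% in size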; for activity change, negative = inhibition: top concentration of the series differs between compounds
Outline: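 HCT-116 wt cells, 1,500/well, overnight attach. Compounds (DMSO) 2 h, 37 °C. HDAC-Glo I/II, 30 min RT. Luminescence.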

[8] = qHTS assay to identify small molecule HDAC inhibitors - cell viability counter screen (AID 1259365); note: series mostly up to about 92 µM; nearly all actives have a fitted effect of over 50% in size
Outline: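 HCT-116 wild-type, overnight attachment; 2hr drug exposure, 37C; CellTiter-Glo luminescent ATP readout after 30min RT.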

[9] = qHTS assay to identify small molecule phospholipidosis (PLD) inducers (AID 1259344; active = well fitted curve in the direction sought with a large enough effect; an effect the other way counts as inactive or inconclusive)
Outline: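 Accumulated phospholipid, stained red by LipidTOX during 24 h compound treatment of HepG2 cells at 37 C, is quantified from images as pit number and intensity, normalised per cell using Hoechst-stained nuclei.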
% is set by controls: 0 for no effect and ±100 for the full control effect.

Chain of Estrogen receptor (Homo sapiens) (P03372 whole entry, looked up): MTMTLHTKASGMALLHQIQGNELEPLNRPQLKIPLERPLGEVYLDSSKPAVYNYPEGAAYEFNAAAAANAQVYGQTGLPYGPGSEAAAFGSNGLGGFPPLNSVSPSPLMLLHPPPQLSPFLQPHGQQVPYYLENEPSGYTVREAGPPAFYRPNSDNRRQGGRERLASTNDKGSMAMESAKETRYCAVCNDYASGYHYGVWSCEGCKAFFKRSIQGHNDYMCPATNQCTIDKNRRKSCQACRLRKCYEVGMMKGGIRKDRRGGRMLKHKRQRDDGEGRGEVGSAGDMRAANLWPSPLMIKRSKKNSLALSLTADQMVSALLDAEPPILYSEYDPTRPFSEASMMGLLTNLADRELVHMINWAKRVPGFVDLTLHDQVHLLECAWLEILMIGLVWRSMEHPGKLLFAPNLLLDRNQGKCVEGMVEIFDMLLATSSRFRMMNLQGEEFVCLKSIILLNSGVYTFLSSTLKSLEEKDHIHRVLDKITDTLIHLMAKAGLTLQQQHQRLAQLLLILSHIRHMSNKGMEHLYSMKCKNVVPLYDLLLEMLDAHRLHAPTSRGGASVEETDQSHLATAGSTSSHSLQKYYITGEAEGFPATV

Cc1ccc(OC(=O)CC(C)C)cc1
inactive: Potency [1] | Potency [2] | Potency [3] | outcome [4] | outcome [5] | outcome [6] | Potency [7]

CCC(=O)OCCOc1ccccc1
inactive: Potency [1] | Potency [2] | Potency [3] | outcome [4] | outcome [5] | outcome [6] | Potency [7]

CNC(C)=O
inactive: Potency [1] | Potency [2] | Potency [3] | outcome [4] | outcome [5] | outcome [6] | Potency [7]

Cc1ccc(NC(N)=O)cc1
inactive: Potency [1] | Potency [2] | Potency [3] | outcome [4] | outcome [5] | outcome [6] | Potency [7] | outcome [8]

Cc1ccc(S(=O)(=O)NC(=O)NN2CC3CCCC3C2)cc1 (stereo unspecified)
inactive: Potency [1] | Potency [2] | Potency [3] | outcome [4] | outcome [5] | outcome [6] | Potency [9] | Potency [7] | outcome [8]

Cc1ccccc1OCC(=O)O
inactive: Potency [1] | Potency [2] | Potency [3] | outcome [4] | outcome [5] | outcome [6] | Potency [7]

N#CC1(N)CCCCC1
inactive: Potency [1] | Potency [2] | Potency [3] | outcome [4] | outcome [5] | outcome [6] | Potency [7]

CCCCC(O)/C=C(C)/C=C/C=C/C(=O)N1CCCC1=O (stereo unspecified)
inactive: Potency [1] | Potency [2] | Potency [3] | outcome [4] | outcome [5] | outcome [6] | Potency [7] | outcome [8]

CC(=O)Nc1ccc(OCCOCCOc2ccc(NC(C)=O)cc2)cc1
inactive: Potency [1] | Potency [2] | Potency [3] | outcome [4] | outcome [5] | outcome [6] | Potency [9] | Potency [7] | outcome [8]

C=CCn1cc[n+](C)c1
inactive: Potency [1] | Potency [2] | Potency [3] | outcome [4] | outcome [5] | outcome [6] | Potency [7] | outcome [8]

COc1cc2nc(N3CCN(C(=O)C4CCCO4)CC3)nc(N)c2cc1OC (stereo unspecified)
active: Potency [7] 3.35 µM
inactive: Potency [1] | Potency [2] | Potency [3] | outcome [4] | outcome [5] | outcome [6] | Potency [9] | outcome [8]

CC(C)(O)CCCC1=CCC(C=O)CC1 (stereo unspecified)
inactive: Potency [1] | Potency [2] | Potency [3] | outcome [4] | outcome [5] | outcome [6] | Potency [7] | outcome [8]

O=C(O)Cc1c(Cl)ccc(Cl)c1Cl
inactive: Potency [1] | Potency [2] | Potency [3] | outcome [4] | outcome [5] | outcome [6] | Potency [7] | outcome [8]

CN1CCN(C(=O)C2CCCCC2)CC1
inactive: Potency [1] | Potency [2] | Potency [3] | outcome [4] | outcome [5] | outcome [6] | Potency [9] | Potency [7] | outcome [8]

CCCCC(CC)CCC(CC(C)C)OS(=O)(=O)O (stereo unspecified)
inactive: Potency [1] | Potency [2] | Potency [3] | outcome [4] | outcome [5] | outcome [6] | Potency [9] | outcome [8]

O=C(O)Cc1ccccc1Oc1ccc(Cl)cc1Cl
inactive: Potency [1] | Potency [2] | Potency [3] | outcome [4] | outcome [5] | outcome [6] | Potency [9] | outcome [8]

CCOC(=O)COc1ccc2c(C)c(CCN(CC)CC)c(=O)oc2c1Cl
inactive: Potency [1] | Potency [2] | Potency [3] | outcome [4] | outcome [5] | outcome [6] | Potency [9] | Potency [7] | outcome [8]

CCCCCCCCCCCC(C)=O
inactive: Potency [1] | Potency [2] | Potency [3] | outcome [4] | outcome [5] | outcome [6] | Potency [7] | outcome [8]

CCCCN1C(=O)c2ccccc2C1=O
inactive: Potency [1] | Potency [2] | Potency [3] | outcome [4] | outcome [5] | outcome [6] | Potency [7]

CC(=O)OCC(=O)[C@@]1(O)CC[C@H]2[C@@H]3CCC4=CC(=O)C=C[C@]4(C)[C@H]3[C@@H](O)C[C@@]21C
inactive: Potency [1] | Potency [3] | outcome [4] | outcome [5] | outcome [6] | Potency [9] | outcome [8]
active: Potency [2] 10.7 µM

C=CCCCCCCCCCCCCCC
inactive: activity change [1] -0.657% [at 15.8 µM, hits give high values] | activity change, negative = cytotoxicity [2] 10.7% [at 15.8 µM] | cytotoxicity increase [3] 8.14% [at 15.8 µM] | activity change, negative = cytotoxicity [4] 0.733% [at 19 µM] | viability change, negative = cytotoxic [5] 1.94% [at 19 µM] | activity change, negative = inhibition [6] -1.96% [at 19 µM] | activity change, negative = inhibition [7] 0.0889% [at 19 µM] | activity change, negative = cytotoxicity [8] 1.69% [at 19 µM]

CCCCNCC
inactive: Potency [1] | Potency [2] | Potency [3] | outcome [4] | outcome [5] | outcome [6] | Potency [7] | outcome [8]

C/C=C(\C)C(=O)OC/C=C(\C)CCC=C(C)C
inactive: Potency [1] | Potency [2] | Potency [3] | outcome [4] | outcome [5] | outcome [6] | Potency [7]

CN(C)CCc1c[nH]c2ccc(CS(=O)(=O)N3CCCC3)cc12
inactive: Potency [1] | Potency [2] | Potency [3] | outcome [4] | outcome [5] | outcome [6] | Potency [9] | Potency [7] | outcome [8]

CN(C)CCCN(C)C
inactive: activity change [1] -1.52% [at 6.97 µM, hits give high values] | activity change, negative = cytotoxicity [2] -4.9% [at 6.97 µM] | cytotoxicity increase [3] -9.61% [at 6.97 µM] | activity change, negative = cytotoxicity [4] -1.36% [at 8.39 µM] | viability change, negative = cytotoxic [5] 2.3% [at 8.39 µM] | activity change, negative = inhibition [6] -10.8% [at 8.39 µM] | activity change, negative = inhibition [7] 2.55% [at 8.39 µM]

O=S(=O)(O)c1ccc(Cl)cc1
inactive: Potency [1] | Potency [2] | Potency [3] | outcome [4] | outcome [5] | outcome [6] | Potency [7] | outcome [8]
